Screens deposited in PubChem by several laboratories.
Only some compounds are listed: those with a hit (about 3.3% of all), similar ones and a draw of the others.
NCF1 inh – blocks human p47phox regulatory protein of NADPH oxidases; inhibition, % at 24.7 µM; p47phox/p22phox peptide binding, fluorescence polarization, 2 h; 220,000 compounds, 0.53% hits; AID 1274
Target sequence (P14598 whole entry, looked up): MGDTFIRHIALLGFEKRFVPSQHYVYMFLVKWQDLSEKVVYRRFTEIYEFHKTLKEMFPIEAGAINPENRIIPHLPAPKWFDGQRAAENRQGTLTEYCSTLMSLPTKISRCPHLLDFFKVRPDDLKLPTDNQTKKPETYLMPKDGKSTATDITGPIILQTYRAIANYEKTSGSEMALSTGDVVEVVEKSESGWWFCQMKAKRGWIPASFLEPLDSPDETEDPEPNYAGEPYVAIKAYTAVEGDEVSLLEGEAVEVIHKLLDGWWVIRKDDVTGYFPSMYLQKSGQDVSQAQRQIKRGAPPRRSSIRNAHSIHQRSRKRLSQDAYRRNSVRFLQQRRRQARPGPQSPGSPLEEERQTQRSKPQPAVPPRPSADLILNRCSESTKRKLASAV
Bim-Mcl-1 – disrupts Bim peptide binding to human Mcl-1; Q07820; Bead-based flow cytometry, Bim peptide-Mcl-1 binding; inhibition, % at 10 µM; 190,000 compounds, 0.1% hits; in the data active = inhibition above about 40%
14-3-3 Bad inh – disrupts binding of bovine 14-3-3 zeta to phospho-Bad peptide. TR-FRET 14-3-3zeta/Dy647-pBad peptide displacement, 1 h. P63103. inhibition, % at 21.7 µM. 220,000 compounds, 0.71% hits. AID 781;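 active = inhibition above about 70%, limit read from the data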
Target sequence (P63103 whole entry, looked up): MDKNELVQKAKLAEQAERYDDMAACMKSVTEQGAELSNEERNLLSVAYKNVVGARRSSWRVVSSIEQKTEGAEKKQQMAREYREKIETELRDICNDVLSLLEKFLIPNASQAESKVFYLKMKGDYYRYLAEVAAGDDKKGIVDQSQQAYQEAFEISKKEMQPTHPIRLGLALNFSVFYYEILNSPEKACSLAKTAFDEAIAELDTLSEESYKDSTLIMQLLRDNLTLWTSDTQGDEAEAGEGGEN
Mcl1 Bid PPI – disrupts binding of human Mcl-1 to Bid peptide | 220,000 compounds, 0.97% hits | inhibition, % at 21.7 µM | TR-FRET Mcl-1/Bid-Dy647 peptide binding, 1536-well | Q07820;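 active = compounds that cut the binding signal by more than half at the single screening dose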;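 also: His-tagged Mcl-1 with europium anti-His antibody binding Bid BH3 peptide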
Mcl1-Noxa inh – disrupts binding of human Mcl-1 to Noxa peptide; Q07820; TR-FRET Mcl-1/Noxa peptide binding, 2 h; inhibition, % at 21.7 µM; 220,000 compounds, 1.5% hits; AID 1022;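 active = compounds that cut the protein-peptide binding signal by more than 50% relative to plate controls in a single-dose test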;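 also: His-tagged Mcl-1 with rhodamine Noxa BH3 peptide and terbium anti-His antibody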
eIF4E-4G inh – inhibitors of eIF4E and eIF4G interaction in translation initiation; TR-FRET eIF4E-eIF4GI(517-606) binding, 2 h; P63073+Q04637; AID 782; 220,000 compounds, 0.37% hits; inhibition, % at 21.7 µM
Numbers stand for hits; n = inactive; x = no result given; [ ] = another dose, or the depositor's remark.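 The calls were made as follows, unless noted: active = inhibition above about 30% (limit read from the data); inactive = the rest.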

SMILES | NCF1 inh | Bim-Mcl-1 | 14-3-3 Bad inh | Mcl1 Bid PPI | Mcl1-Noxa inh | eIF4E-4G inh
O=S(=O)(c1ccc2nc(Cc3cccc(C(F)(F)F)c3)[nH]c2c1)N1CCOCC1 | n | n | n | n | n | n
Cc1nc(N2CCN(c3ccccc3)CC2)[nH]c(=O)c1Cc1ccccc1 | n | n | 91.5 | n | n | n
COCCNC(C(=O)Nc1ccc([N+](=O)[O-])cc1Br)c1ccccc1 (centres undefined) | n | n | n | n | n | n
CC(/C=N/NC(=O)c1cc(-c2cccn2C)n[nH]1)=C\c1ccccc1 | n | x | 95 | n | n | n
COc1ccc([N+](=O)[O-])cc1NC(=S)NC(C)=O | n | n | n | n | n | n
CCC1CCCCN1S(=O)(=O)c1ccc(S(=O)(=O)N(Cc2ccccn2)CC2CCCO2)cc1 (centres undefined) | n | n | n | n | 90 | n
N=C1/C(=C\c2ccc(-c3cc(Cl)cc(Cl)c3)o2)C(=O)N=C2SC=C(c3ccccc3)N12 | n | n | n | n | n | n
O=c1c(CN2CCN(Cc3ccccc3)CC2)coc2ccc(Cl)cc12 | n | n | 72 | 93 | n | n
N#C/C(=C/c1ccccc1)c1nn(CCO)c(N)c1C#N | n | n | n | n | n | n
Cc1cc(C(=O)CSc2nnc(-c3ccncc3)n2-c2ccccc2)c(C)n1C | n | n | n | 50.9 | n | n
CCOC(=O)N1CCC(n2c(SCC(=O)c3ccccc3)nc3ccsc3c2=O)CC1 | n | n | n | 65 | n | n
Nc1ccc2c(c1)-c1ccccc1S(=O)(=O)N2 | n | n | n | n | 52 | n
COc1ccc(N2CCC(CNC(=O)Nc3cccc(OC)c3)C2)cc1 (centres undefined) | n | n | x | n | 89 | x
Cc1ccccc1C(=O)NC(=S)Nc1sc2c(c1C#N)CCCC2 | n | n | n | 93 | n | n
CCCC(C(=O)OCC)P(=O)(c1ccccc1)c1ccccc1 (centres undefined) | n | n | 84.3 | n | n | n
COC(=O)CSc1nc(C2CC2)cc(C(F)(F)F)c1C#N | n | n | n | n | n | n
COc1ccc(-c2cc(C(=O)NCC3CCCO3)c3ccccc3n2)cc1 (centres undefined) | n | n | n | n | n | n
Cc1ccc(S(=O)(=O)N2c3ccccc3-c3c(ssc3=S)C2(C)C)cc1 | n | n | n | n | n | n
Clc1ccccc1-c1nnc2n1CCCCC2 | n | x | n | n | n | n
CCc1nnc(NC(=O)CSc2nc(-c3ccc(F)cc3)cc(-c3ccccc3)c2C#N)s1 | n | n | n | 60 | n | n
Cc1ccc(-n2c3nc(=O)n(C)c(=O)c-3cc3ccccc32)cc1 | n | x | n | n | n | n
COC(=O)COc1ccc(S(=O)(=O)Nc2ccc3c(c2)OCO3)cc1 | n | n | n | n | n | 55[fluorescence artefact?]
CCN(CC)S(=O)(=O)c1cccc(C(=O)N[C@H](C(=O)NCc2ccccc2F)C(C)C)c1 | n | n | n | n | n | n
COC(=O)c1[nH]c2ccccc2c1NC(=O)c1ccccc1[N+](=O)[O-] | n | 93 | n | n | n | n
CC(=O)Nc1ncc2c(n1)CC(c1ccco1)CC2=O (centres undefined) | n | n | n | n | n | n
SMILES | NCF1 inh | Bim-Mcl-1 | 14-3-3 Bad inh | Mcl1 Bid PPI | Mcl1-Noxa inh | eIF4E-4G inh
COc1ccc(CCNC(=O)CCNC(=O)c2ccc(Br)cc2)cc1OC | n | n | n | n | n | 36.7
NS(=O)(=O)c1ccc(N/C=C\C(=O)c2ccc3ccccc3c2)cc1 | n | n | n | 54 | n | n
CCN(CC)c1ccc(CNc2nc3ccccc3n2C)cc1 | n | x | n | 96.8 | n | n
Cc1ccc(C(=O)CN(C(=O)c2ccc(Cl)c(Cl)c2)N2C(=O)C3C4C=CC(C4)C3C2=O)cc1 (centres undefined) | n | n | n | 80.3 | x | n
CC(C)Oc1ccc(/C=C/C(=O)NCC2COc3ccccc3O2)cc1 (centres undefined) | n | x | n | n | n | n
CCN1CCN(Cc2ccc(NC(=O)c3ccc(C)c(NC(=O)c4c[nH]c5cc(C(F)(F)F)ccc5c4=O)c3)cc2C(F)(F)F)CC1 | 73 | x | n | n | n | n
O=c1oc(-c2ccc(Cl)c(Cl)c2)nn1-c1ccc(C(F)(F)F)cn1 | n | x | n | n | n | n
Fc1ccccc1-c1nc(NCc2ccccc2)c2ccccc2n1 | n | x | n | n | n | n
O=C(CN(c1ccccc1)S(=O)(=O)c1ccc(F)cc1)NC1CCS(=O)(=O)C1 (centres undefined) | n | n | n | n | n | n
O=C1C2C3C=CC(C2C(=O)N1CCCO)C1C2C(=O)N(CCCO)C(=O)C2C31 (centres undefined) | n | n | n | 62.9 | n | n
CC1(C)CC(=O)/C(=C\c2cccc([N+](=O)[O-])c2)C(C)(C)N1 | n | n | n | n | n | n
NS(=O)(=O)c1ccc(N/N=C/c2ccc(O)c(O)c2O)c([N+](=O)[O-])c1 | n | x | 89 | 95 | n | 78
Clc1ccc(/C=N/Nc2nc(Cl)nc3ccccc23)cc1 | 70 | n | n | n | n | n
O=C1OC(c2cccs2)=N/C1=C/c1ccc(-c2cccc(C(=O)O)c2)o1 | n | n | 76 | 79 | 96 | 36
O=c1cc(CSc2ccccn2)c2ccccc2[nH]1 | n | n | 81.2[fluorescence artefact?] | n | n | n
Cc1cc(C(=O)COC(=O)c2ccccc2Br)c(C)n1CC1CCCO1 (centres undefined) | n | x | n | n | n | n
COc1ccc(N2CCN(CC(=O)NC(=O)NCc3ccco3)CC2)cc1 | n | n | n | n | n | n
CN(C)c1ccc(N=C/C=C2/N(C)c3ccccc3C2(C)C)cc1 | n | n | n | n | 64 | n
Cc1ccc(NCC(=O)N/N=C/c2ccncc2)cc1 | n | n | n | n | n | n
CN(CCO)S(=O)(=O)c1ccc2c(c1)C(=NO)c1cc(S(=O)(=O)N(C)CCO)ccc1-2 | n | n | n | 83 | n | n
Nc1ccc(Nc2nc(-c3ccncc3)cs2)cc1 | n | n | n | n | n | n
O=C(Oc1ccc(-c2nccc(-c3ccccn3)n2)cc1)c1cccc(C(F)(F)F)c1 | n | n | n | n | n | n
COCCNC(=O)C(c1c[nH]c2ccccc12)N(C(=O)c1snc(C(N)=O)c1N)c1cccc(OC)c1 (centres undefined) | n | n | n | n | n | n
CCCOc1ccc(NC(N)=O)cc1OCCC | 31 | n | n | n | n | n
CCn1c(SCC(=O)NCc2ccccc2)nnc1-c1cccnc1 | n | n | n | n | n | n
SMILES | NCF1 inh | Bim-Mcl-1 | 14-3-3 Bad inh | Mcl1 Bid PPI | Mcl1-Noxa inh | eIF4E-4G inh
O=C(/C=C/Nc1ccc([N+](=O)[O-])cc1)c1ccc(Br)cc1 | n | n | n | n | 53.1 | n
COc1ccc(N/C(N)=N/c2nc(CSc3ccc(Cl)cc3)cc(=O)[nH]2)cc1 | n | n | n | n | n | n
CCC1=NNc2cccc3c(OC)ccc1c23 | 138 | n | n | n | 78 | n
Nn1c(SCc2ccccn2)nncc1=O | n | n | n | n | n | n
CNc1ccc(Br)cc(C(=O)/C=C/c2ccc3c(c2)OCO3)c1=O | n | n | n | n | 68 | n
CNC(=O)c1c(NC(=O)c2cc(-c3cc(C)c(C)cc3O)n[nH]2)sc2c1CCCC2 | n | x | n | n | 60 | n
COc1ccc2nc(NC(=O)c3cc(C)oc3C)sc2c1 | n | n | n | n | n | n
